These results are taken from ChEMBL document CHEMBL2218924, “A broad activity screen in support of a chemogenomic map for kinase signalling research and drug discovery” (Biochem J, 2013).

For assay [1], the target named is Tyrosine-protein kinase SYK (Homo sapiens) (UniProt P43405). Conditions: at 10 µM.
Assay [2] addresses T1, Mitogen-activated protein kinase kinase kinase 7 (Homo sapiens) (UniProt O43318).
T1 sequence (whole entry): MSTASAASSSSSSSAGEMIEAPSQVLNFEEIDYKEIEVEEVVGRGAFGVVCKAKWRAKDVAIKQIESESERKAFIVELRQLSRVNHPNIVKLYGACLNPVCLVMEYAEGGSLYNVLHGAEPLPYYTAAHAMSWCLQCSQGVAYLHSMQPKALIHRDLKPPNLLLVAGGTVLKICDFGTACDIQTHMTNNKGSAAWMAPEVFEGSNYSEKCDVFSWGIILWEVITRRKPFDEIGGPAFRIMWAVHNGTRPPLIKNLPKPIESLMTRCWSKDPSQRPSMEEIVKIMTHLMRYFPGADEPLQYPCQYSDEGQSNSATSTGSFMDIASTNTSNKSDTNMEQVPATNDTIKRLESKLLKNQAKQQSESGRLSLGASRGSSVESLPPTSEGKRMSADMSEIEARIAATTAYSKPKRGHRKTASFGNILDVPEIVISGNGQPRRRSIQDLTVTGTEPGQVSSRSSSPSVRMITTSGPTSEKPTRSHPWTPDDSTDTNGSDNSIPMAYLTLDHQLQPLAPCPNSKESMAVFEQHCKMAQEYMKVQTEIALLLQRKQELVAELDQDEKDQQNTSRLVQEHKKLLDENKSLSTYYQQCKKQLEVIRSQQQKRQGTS
As to conditions: at 10 µM.

The target of assay [3] is T2, Serine/threonine-protein kinase TAO1 (Homo sapiens) (UniProt Q7L7X3).
T2 sequence (whole entry): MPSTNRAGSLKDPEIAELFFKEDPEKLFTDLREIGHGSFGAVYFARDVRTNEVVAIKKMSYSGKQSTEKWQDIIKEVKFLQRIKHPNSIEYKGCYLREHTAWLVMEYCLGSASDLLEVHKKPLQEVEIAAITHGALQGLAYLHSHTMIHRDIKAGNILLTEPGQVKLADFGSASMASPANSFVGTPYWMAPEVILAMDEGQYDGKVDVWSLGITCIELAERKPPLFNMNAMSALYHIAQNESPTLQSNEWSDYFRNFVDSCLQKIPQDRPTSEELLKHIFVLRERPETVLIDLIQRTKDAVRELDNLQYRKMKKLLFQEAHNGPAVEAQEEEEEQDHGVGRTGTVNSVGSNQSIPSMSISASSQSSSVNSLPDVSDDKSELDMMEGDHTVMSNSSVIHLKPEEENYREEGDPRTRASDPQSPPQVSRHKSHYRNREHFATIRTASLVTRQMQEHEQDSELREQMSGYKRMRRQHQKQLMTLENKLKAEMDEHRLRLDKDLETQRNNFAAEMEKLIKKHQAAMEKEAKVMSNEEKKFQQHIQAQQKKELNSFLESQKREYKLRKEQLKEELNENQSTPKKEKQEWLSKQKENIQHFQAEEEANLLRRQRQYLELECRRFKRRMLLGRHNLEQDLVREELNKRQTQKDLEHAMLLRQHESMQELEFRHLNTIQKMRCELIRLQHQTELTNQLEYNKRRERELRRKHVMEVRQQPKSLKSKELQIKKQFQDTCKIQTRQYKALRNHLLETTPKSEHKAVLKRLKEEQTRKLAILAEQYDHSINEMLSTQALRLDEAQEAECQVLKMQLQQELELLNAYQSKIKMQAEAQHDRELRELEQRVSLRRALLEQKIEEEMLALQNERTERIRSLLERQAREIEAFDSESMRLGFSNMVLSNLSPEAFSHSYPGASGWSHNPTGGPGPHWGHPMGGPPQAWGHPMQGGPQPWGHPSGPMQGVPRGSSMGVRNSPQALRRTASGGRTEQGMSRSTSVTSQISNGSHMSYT
As to conditions: at 1 µM.

The target in assay [4] is T2, Serine/threonine-protein kinase TAO1 (Homo sapiens). As to conditions: at 10 µM.
Assay [5] addresses T3, Serine/threonine-protein kinase TAO2 (Homo sapiens) (UniProt Q9UL54).
T3 sequence (whole entry): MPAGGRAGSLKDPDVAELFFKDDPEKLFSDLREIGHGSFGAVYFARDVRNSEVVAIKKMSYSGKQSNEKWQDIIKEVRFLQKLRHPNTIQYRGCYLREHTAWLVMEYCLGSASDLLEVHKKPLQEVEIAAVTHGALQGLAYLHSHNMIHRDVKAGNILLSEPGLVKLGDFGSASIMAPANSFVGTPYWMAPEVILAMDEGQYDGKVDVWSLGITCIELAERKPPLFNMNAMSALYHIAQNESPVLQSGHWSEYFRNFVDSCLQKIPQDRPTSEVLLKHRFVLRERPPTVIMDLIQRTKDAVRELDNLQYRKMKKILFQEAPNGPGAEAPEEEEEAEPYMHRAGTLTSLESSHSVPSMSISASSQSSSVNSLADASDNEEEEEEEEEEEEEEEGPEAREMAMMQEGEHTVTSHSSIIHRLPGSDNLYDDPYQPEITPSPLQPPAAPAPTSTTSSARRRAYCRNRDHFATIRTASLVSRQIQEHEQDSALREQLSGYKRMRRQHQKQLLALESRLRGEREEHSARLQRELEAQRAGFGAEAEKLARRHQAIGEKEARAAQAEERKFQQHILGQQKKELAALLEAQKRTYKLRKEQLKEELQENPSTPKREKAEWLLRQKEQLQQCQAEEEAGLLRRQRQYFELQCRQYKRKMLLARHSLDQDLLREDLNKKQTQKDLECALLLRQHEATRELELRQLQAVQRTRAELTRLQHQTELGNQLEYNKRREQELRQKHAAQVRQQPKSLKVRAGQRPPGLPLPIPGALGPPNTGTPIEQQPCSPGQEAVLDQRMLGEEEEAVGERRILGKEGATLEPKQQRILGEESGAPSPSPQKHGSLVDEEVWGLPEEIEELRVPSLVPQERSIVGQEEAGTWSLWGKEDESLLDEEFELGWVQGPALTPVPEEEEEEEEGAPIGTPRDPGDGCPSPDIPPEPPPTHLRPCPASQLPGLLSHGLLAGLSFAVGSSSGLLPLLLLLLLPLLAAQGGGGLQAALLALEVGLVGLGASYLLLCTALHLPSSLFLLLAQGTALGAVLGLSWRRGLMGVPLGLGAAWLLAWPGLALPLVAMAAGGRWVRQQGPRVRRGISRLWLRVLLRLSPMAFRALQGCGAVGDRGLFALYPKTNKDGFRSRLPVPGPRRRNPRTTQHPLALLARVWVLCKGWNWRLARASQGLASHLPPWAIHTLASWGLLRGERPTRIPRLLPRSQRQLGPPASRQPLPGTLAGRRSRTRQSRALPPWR
Conditions: at 10 µM.

Assay [6] concerns the target T4, Serine/threonine-protein kinase TAO3 (Homo sapiens) (UniProt Q9H2K8).
T4 sequence (whole entry): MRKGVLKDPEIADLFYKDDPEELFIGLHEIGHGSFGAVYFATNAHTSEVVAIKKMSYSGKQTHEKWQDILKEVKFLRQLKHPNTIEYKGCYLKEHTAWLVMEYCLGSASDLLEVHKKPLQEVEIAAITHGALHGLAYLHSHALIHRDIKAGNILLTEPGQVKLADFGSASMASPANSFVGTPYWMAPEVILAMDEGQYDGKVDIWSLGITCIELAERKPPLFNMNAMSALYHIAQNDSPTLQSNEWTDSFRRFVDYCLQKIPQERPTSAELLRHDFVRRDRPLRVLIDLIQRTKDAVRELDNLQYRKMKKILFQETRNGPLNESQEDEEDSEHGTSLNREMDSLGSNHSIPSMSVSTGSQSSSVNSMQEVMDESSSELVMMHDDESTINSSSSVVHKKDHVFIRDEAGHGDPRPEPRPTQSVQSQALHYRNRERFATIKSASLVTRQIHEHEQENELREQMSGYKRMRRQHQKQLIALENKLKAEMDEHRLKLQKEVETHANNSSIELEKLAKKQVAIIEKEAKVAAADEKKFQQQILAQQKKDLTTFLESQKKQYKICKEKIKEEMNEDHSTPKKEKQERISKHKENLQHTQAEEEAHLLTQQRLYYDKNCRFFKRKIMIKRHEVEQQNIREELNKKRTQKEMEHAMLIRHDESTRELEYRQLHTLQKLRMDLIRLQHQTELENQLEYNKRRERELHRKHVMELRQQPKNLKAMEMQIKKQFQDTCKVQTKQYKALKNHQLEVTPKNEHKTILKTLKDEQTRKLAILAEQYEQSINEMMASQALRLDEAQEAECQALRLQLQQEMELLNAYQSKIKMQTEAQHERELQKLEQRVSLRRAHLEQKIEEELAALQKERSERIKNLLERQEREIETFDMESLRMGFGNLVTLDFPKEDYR
As to conditions: at 1 µM.

Assay [7] addresses T4, Serine/threonine-protein kinase TAO3 (Homo sapiens). Conditions: at 10 µM.
Assay [8] deals with T5, Serine/threonine-protein kinase TBK1 (Homo sapiens) (UniProt Q9UHD2).
T5 sequence (whole entry): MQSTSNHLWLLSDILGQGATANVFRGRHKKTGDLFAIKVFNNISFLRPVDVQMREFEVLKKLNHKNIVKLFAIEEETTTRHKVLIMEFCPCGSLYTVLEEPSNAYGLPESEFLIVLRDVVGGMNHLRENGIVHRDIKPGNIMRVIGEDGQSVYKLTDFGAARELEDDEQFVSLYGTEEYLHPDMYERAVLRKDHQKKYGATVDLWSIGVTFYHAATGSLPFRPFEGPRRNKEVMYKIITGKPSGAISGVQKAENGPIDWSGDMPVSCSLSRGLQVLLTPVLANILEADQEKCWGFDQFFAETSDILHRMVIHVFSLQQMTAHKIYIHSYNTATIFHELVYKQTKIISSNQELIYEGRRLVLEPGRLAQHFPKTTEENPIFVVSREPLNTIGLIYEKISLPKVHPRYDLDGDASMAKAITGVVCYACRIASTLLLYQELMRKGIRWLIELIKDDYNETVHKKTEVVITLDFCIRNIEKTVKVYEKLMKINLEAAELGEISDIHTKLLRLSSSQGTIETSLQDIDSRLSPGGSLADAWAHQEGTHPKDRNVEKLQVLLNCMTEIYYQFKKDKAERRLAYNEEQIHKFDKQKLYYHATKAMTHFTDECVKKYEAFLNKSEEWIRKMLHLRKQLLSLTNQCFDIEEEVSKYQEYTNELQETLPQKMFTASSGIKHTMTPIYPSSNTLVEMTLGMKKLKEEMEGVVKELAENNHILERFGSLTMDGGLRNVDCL
As to conditions: at 1 µM.

As to `Nc1ncnc2c1c(-c1ccc(Oc3ccccc3)cc1)cn2C1CCCC1`, the residual activity in assay [1] is 59%; in assay [2] it was 81%; in assay [3] it was 94%; in assay [4], 81%; in assay [5] it was 77%; in assay [6] it was 92%. Besides, the residual activity in assay [7] worked out at 77%; in assay [8], 61%.
